# Laboratory results reported in PubChem BioAssay (NCI).
# The panel holds about 79,000 compounds, 15% with a hit somewhere; the sample as a whole holds those more often. A number with no mark means an inactive call. The source made the active and inactive calls. No stated cut-off is given here; in the data, active means growth inhibition above about 70%; inactive means the rest.
# Key:
# [1] = NCI Yeast Anticancer Drug Screen. Data for the rad52 strain (AID 147);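 further: 0% = growth of vehicle-treated control cultures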; conditions: S. cerevisiae rad52 mutant growth inhibition, hits give high values
# In short: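 Screen used a yeast mutant impaired in DNA repair. After compound exposure, growth was measured. Values reflect inhibition compared with vehicle-treated cells.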
# [2] = NCI Yeast Anticancer Drug Screen. Data for the wt1 strain (AID 149);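 further: 0% = growth of vehicle-treated wt1 cultures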; conditions: S. cerevisiae wt1 strain (SPY 50644) growth inhibition, hits give high values
# In short: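 wt1 yeast, compound-treated; % growth inhibition vs vehicle control.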
# [3] = NCI Yeast Anticancer Drug Screen. Data for the rad50EPP+ strain (AID 151);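 further: 0% = growth of vehicle-treated control cultures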; conditions: S. cerevisiae rad50 mutant strain, hits give high values
# In short: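 Exposing the rad50EPP+ strain to each compound, growth was compared with vehicle-only cultures to give inhibition.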
# [4] = NCI Yeast Anticancer Drug Screen. Data for the mgt1 strain (AID 153); conditions: S. cerevisiae mgt1 mutant growth inhibition, hits give high values
# In short: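 Genetically defined yeast (mgt1) treated with compound; inhibition of growth expressed against vehicle-treated controls.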
# [5] = NCI Yeast Anticancer Drug Screen. Data for the rad50 strain (AID 155);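 further: 0% = growth of vehicle-only cultures of the same strain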; conditions: S. cerevisiae rad50 strain growth inhibition, hits give high values
# In short: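 Genetically altered yeast (DNA repair pathway); compound treatment; growth inhibition vs vehicle ctrl.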
# [6] = NCI Yeast Anticancer Drug Screen. Data for the mec2-1 strain (AID 157); conditions: S. cerevisiae mec2-1 strain, hits give high values
# In short: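 Readout is yeast growth inhibition, normalised to vehicle-treated controls, in the mec2-1 strain exposed to compound.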
# [7] = NCI Yeast Anticancer Drug Screen. Data for the rad14 strain (AID 159);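 further: 0% = growth of vehicle-treated control cultures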; conditions: S. cerevisiae rad14 strain growth inhibition, hits give high values
# In short: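 Test compounds were applied to a repair-deficient yeast strain. Its growth was then compared with that of cultures given vehicle alone, and inhibition was expressed relative to those controls.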
# [8] = NCI Yeast Anticancer Drug Screen. Data for the sgs1 mgt1 strain (AID 161);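 further: 0% = growth of cultures given vehicle only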; conditions: S. cerevisiae sgs1 mgt1 strain, hits give high values
# In short: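 Compounds are added to genetically altered yeast, and growth is compared with cultures given vehicle alone to give percent inhibition.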
# [9] = NCI Yeast Anticancer Drug Screen. Data for the CLN2oe strain (AID 163);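 further: 0% = growth of vehicle-only control cultures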; conditions: S. cerevisiae CLN2oe strain, hits give high values
# In short: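 Values reflect how much compound exposure reduced yeast growth, referenced to vehicle-exposed cells. Assay organism is a strain with a defined genetic change affecting cell-cycle control.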
# [10] = NCI Yeast Anticancer Drug Screen. Data for the cln2 rad14 strain (AID 165);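 further: 0% = growth equal to vehicle treated cultures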; conditions: S. cerevisiae cln2 rad14 strain, hits give high values
# In short: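 Relative to vehicle controls, growth inhibition of compound-treated cln2 rad14 yeast was recorded.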
# [11] = NCI Yeast Anticancer Drug Screen. Data for the bub3 strain (AID 167); conditions: S. cerevisiae bub3 mutant strain, hits give high values
# In short: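 Yeast carrying a defined mutation is treated with each compound, and growth is compared with that of vehicle-exposed cells to give inhibition.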
# [12] = NCI Yeast Anticancer Drug Screen. Data for the wt2 strain (AID 169);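 further: 0% = growth of vehicle-treated yeast cultures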; conditions: S. cerevisiae wt2 strain growth inhibition, hits give high values
# In short: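 Values express reduction in yeast growth under compound treatment, referenced to vehicle-treated cells.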
# [13] = NCI Yeast Anticancer Drug Screen. Data for the mlh1 strain (AID 171);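 further: 0% = growth of vehicle-treated control cultures of the same strain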; conditions: S. cerevisiae mlh1 strain growth inhibition, hits give high values
# In short: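 Steps: expose the defined-mutant yeast strain to compound; expose a parallel culture to vehicle; measure growth; express compound effect as inhibition relative to the vehicle culture.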
# [14] = NCI Yeast Anticancer Drug Screen. Data for the sgs1 strain (AID 173);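 further: 0% = growth of vehicle-only control cultures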; conditions: S. cerevisiae sgs1 mutant, hits give high values
# In short: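 Treat defined-mutant yeast with compound; measure growth; calculate inhibition relative to vehicle-treated cells.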
# [15] = NCI Yeast Anticancer Drug Screen. Data for the mlh1 rad18 strain (AID 175); conditions: S. cerevisiae mlh1 rad18 strain growth inhibition, hits give high values
# In short: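 Test agents were incubated with a yeast strain of defined genotype (DNA damage repair defect). Inhibition of growth was derived by comparison with vehicle-exposed cultures.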
# [16] = NCI Yeast Anticancer Drug Screen. Data for the rad18 strain (AID 177); conditions: S. cerevisiae rad18 mutant growth inhibition, hits give high values
# In short: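 A genetically defined yeast mutant impaired in DNA damage repair was treated with test compounds, then its growth was measured against cultures receiving vehicle alone.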
# [17] = at 5.0 µM (retest, dose inferred, filed as 0.5)
# [18] = at 50.0 µM (retest, dose inferred, filed as 5.0)
smiles,measurement,setting,value
[N-]=N[N+]#I1OC(C(F)(F)F)(C(F)(F)F)c2ccccc21,growth inhibition,[1]; at 1.2 µM,44%
same,growth inhibition,[1]; at 3.7 µM,82% (active)
same,growth inhibition,[1]; at 11.0 µM,97% (active)
same,growth inhibition,[1]; at 33.0 µM,99% (active)
same,growth inhibition,[1]; at 100.0 µM,100% (active)
same,growth inhibition,[2]; at 1.2 µM,17%
same,growth inhibition,[2]; at 3.7 µM,84% (active)
same,growth inhibition,[2]; at 11.0 µM,99% (active)
same,growth inhibition,[2]; at 33.0 µM,99% (active)
same,growth inhibition,[2]; at 100.0 µM,99% (active)
same,growth inhibition,[3]; at 1.2 µM,3%
same,growth inhibition,[3]; at 3.7 µM,13%
same,growth inhibition,[3]; at 11.0 µM,42%
same,growth inhibition,[3]; at 33.0 µM,93% (active)
same,growth inhibition,[3]; at 100.0 µM,99% (active)
same,growth inhibition,[4]; at 1.2 µM,38%
same,growth inhibition,[4]; at 3.7 µM,88% (active)
same,growth inhibition,[4]; at 11.0 µM,99% (active)
same,growth inhibition,[4]; at 33.0 µM,100% (active)
same,growth inhibition,[4]; at 100.0 µM,100% (active)
same,growth inhibition,[5]; at 1.2 µM,58%
same,growth inhibition,[5]; at 3.7 µM,90% (active)
same,growth inhibition,[5]; [17],7%
same,growth inhibition,[5]; at 11.0 µM,97% (active)
same,growth inhibition,[5]; at 33.0 µM,100% (active)
same,growth inhibition,[5]; [18],99% (active)
same,growth inhibition,[5]; at 50.0 µM,91.7% (active)
same,growth inhibition,[5]; at 100.0 µM,100% (active)
same,growth inhibition,[6]; at 1.2 µM,45%
same,growth inhibition,[6]; at 3.7 µM,91% (active)
same,growth inhibition,[6]; [17],2%
same,growth inhibition,[6]; at 11.0 µM,99% (active)
same,growth inhibition,[6]; at 33.0 µM,100% (active)
same,growth inhibition,[6]; [18],99% (active)
same,growth inhibition,[6]; at 50.0 µM,93.7% (active)
same,growth inhibition,[6]; at 100.0 µM,99% (active)
same,growth inhibition,[7]; at 1.2 µM,27%
same,growth inhibition,[7]; at 3.7 µM,90% (active)
same,growth inhibition,[7]; at 11.0 µM,99% (active)
same,growth inhibition,[7]; at 33.0 µM,100% (active)
same,growth inhibition,[7]; at 100.0 µM,99% (active)
same,growth inhibition,[8]; [17],81% (active)
same,growth inhibition,[8]; [18],98% (active)
same,growth inhibition,[8]; at 50.0 µM,92.8% (active)
same,growth inhibition,[9]; at 1.2 µM,40%
same,growth inhibition,[9]; at 3.7 µM,81% (active)
same,growth inhibition,[9]; at 11.0 µM,98% (active)
same,growth inhibition,[9]; at 33.0 µM,99% (active)
same,growth inhibition,[9]; at 100.0 µM,98% (active)
same,growth inhibition,[10]; [17],47%
same,growth inhibition,[10]; [18],98% (active)
same,growth inhibition,[10]; at 50.0 µM,92% (active)
same,growth inhibition,[11]; at 1.2 µM,28%
same,growth inhibition,[11]; at 3.7 µM,83% (active)
same,growth inhibition,[11]; [17],91% (active)
same,growth inhibition,[11]; at 11.0 µM,99% (active)
same,growth inhibition,[11]; at 33.0 µM,100% (active)
same,growth inhibition,[11]; [18],98% (active)
same,growth inhibition,[11]; at 50.0 µM,92.8% (active)
same,growth inhibition,[11]; at 100.0 µM,97% (active)
same,growth inhibition,[12]; at 1.2 µM,18%
same,growth inhibition,[12]; at 3.7 µM,76% (active)
same,growth inhibition,[12]; at 11.0 µM,98% (active)
same,growth inhibition,[12]; at 33.0 µM,99% (active)
same,growth inhibition,[12]; at 100.0 µM,99% (active)
same,growth inhibition,[13]; at 1.2 µM,53%
same,growth inhibition,[13]; at 3.7 µM,90% (active)
same,growth inhibition,[13]; at 11.0 µM,98% (active)
same,growth inhibition,[13]; at 33.0 µM,99% (active)
same,growth inhibition,[13]; at 100.0 µM,99% (active)
same,growth inhibition,[14]; at 1.2 µM,41%
same,growth inhibition,[14]; at 3.7 µM,89% (active)
same,growth inhibition,[14]; at 11.0 µM,98% (active)
same,growth inhibition,[14]; at 33.0 µM,99% (active)
same,growth inhibition,[14]; at 100.0 µM,99% (active)
same,growth inhibition,[15]; [17],34%
same,growth inhibition,[15]; [18],99% (active)
same,growth inhibition,[15]; at 50.0 µM,92% (active)
same,growth inhibition,[16]; at 1.2 µM,62%
same,growth inhibition,[16]; at 3.7 µM,89% (active)
same,growth inhibition,[16]; at 11.0 µM,98% (active)
same,growth inhibition,[16]; at 33.0 µM,99% (active)
same,growth inhibition,[16]; at 100.0 µM,99% (active)
